This is part of a sample that, as a whole, favours compounds with a hit. Of some 83,000 tested, about 20% had one in any assay.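 Activity criterion: percent growth below 10, measured after cells in 96-well plates were exposed to a single compound concentration for 48 hours.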 Values without a mark were called inactive. Active and inactive are the calls of the source.
Key:
Test in all cases: NCI-60 one-dose screen, 48 h (100 = growth as untreated, 0 = no growth, -100 = all killed)
HCT-15 colon = details: 10 µM unless noted
HT29 colon = details: 10 µM unless noted
SNB-75 CNS = details: 10 µM unless noted
SNB-19 CNS = details: 10 µM unless noted
U251 CNS = details: 10 µM unless noted
SK-MEL-5 melanoma = details: 10 µM unless noted
LOX IMVI melanoma = details: 10 µM
SK-MEL-28 melanoma = details: 10 µM unless noted
SK-MEL-2 melanoma = details: 10 µM unless noted
EKVX NSCLC = details: 10 µM unless noted
SN12C renal = details: 10 µM unless noted
UO-31 renal = details: 10 µM unless noted
TK-10 renal = details: 10 µM unless noted
ACHN renal = details: 10 µM unless noted
CAKI-1 renal = details: 10 µM unless noted
A498 renal = details: 10 µM unless noted
CCRF-CEM leukemia = details: 10 µM unless noted
MOLT-4 leukemia = details: 10 µM unless noted
PC-3 prostate = details: 10 µM unless noted
UACC-62 melanoma = details: 10 µM unless noted

| Compound | growth (HCT-15 colon) | growth (HT29 colon) | growth (SNB-75 CNS) | growth (SNB-19 CNS) | growth (U251 CNS) | growth (SK-MEL-5 melanoma) | growth (LOX IMVI melanoma) | growth (SK-MEL-28 melanoma) | growth (SK-MEL-2 melanoma) | growth (EKVX NSCLC) | growth (SN12C renal) | growth (UO-31 renal) | growth (TK-10 renal) | growth (ACHN renal) | growth (CAKI-1 renal) | growth (A498 renal) | growth (CCRF-CEM leukemia) | growth (MOLT-4 leukemia) | growth (PC-3 prostate) | growth (UACC-62 melanoma) |
| --- | --- | --- | --- | --- | --- | --- | --- | --- | --- | --- | --- | --- | --- | --- | --- | --- | --- | --- | --- | --- |
| COc1cc2oc(-c3cccc(C(=O)Nc4ccc(Cl)cc4)c3)cc(=O)c2c(OCCNC(=O)[C@H](CO)NC(=O)OC(C)(C)C)c1OC | 16.5% | -26.9% (active) | 74.5% | 29.7% | 24% | -75.2% (active) | -67.5% (active) | -23.8% (active) | -1.01% (active) | 24.1% | 16.4% | 23.6% | 42.6% | 13.5% | 19.1% | 71.9% | 8.05% (active) | 5.42% (active) | – | – |
| COc1ccc(C(=O)/C=C/c2ccccc2Cl)cc1S(N)(=O)=O | 92.9% | 109% | 107% | 97.4% | 109% | – | 105% | – | 108% | 97.3% | 97.2% | 84.9% | 97.6% | 101% | 102% | 119% | 111% | – | 106% | 92.9% |
| COc1ccc(NC(=O)[C@@H](N)Cc2ccccc2)cc1C(=O)Nc1cccc(C2CC(=O)c3c(cc(OC)c(OC)c3OC)O2)c1 (stereo partly specified) | 37.7% | 73.4% | 108% | 79% | 60.2% | 46.5% | 25.1% | 73.2% | 77.9% | 72.9% | 56.4% | 33.8% | 94.8% | 54.2% | 54.1% | 96.3% | 15% | – | – | – |
| CN1CCN(Cc2ccc(C(=O)Nc3cccc(C#Cc4cccc5[nH]nc(N)c45)c3)cc2C(F)(F)F)CC1 | -93.9% (active) | -50.3% (active) | -82.5% (active) | -89.7% (active) | -79.2% (active) | – | -92% (active) | -97.4% (active) | -88.9% (active) | -93.6% (active) | -94.7% (active) | -98.2% (active) | -96% (active) | -98.3% (active) | -88.5% (active) | -80.7% (active) | -20% (active) | – | -22.9% (active) | -88% (active) |
| N#Cc1c(-c2cccc(O)c2O)cc(-c2ccc3ccccc3c2)[nH]c1=O | 52.8% | 98.2% | -6.63% (active) | 41.1% | 40.2% | 45.9% | – | 45.7% | 98.8% | 74.5% | 58.4% | 55.9% | 85.4% | 56.4% | 75.6% | 82.1% | – | 29.9% | – | 77.5% |
| Cc1ccc(S(=O)(=O)c2nc(S(=O)(=O)c3ccc(C)cc3)c(Cl)s2)cc1 | -87.6% (active) | -77.5% (active) | 108% | 81.4% | -38.5% (active) | 76.4% | -93% (active) | 29.4% | 42.5% | 0.151% (active) | -20.5% (active) | -6.4% (active) | -50.4% (active) | -92.3% (active) | -75.8% (active) | 122% | 5.23% (active) | 16.6% | – | 39.7% |
| O=C(Nc1ccccc1)N1CCN(c2cc(-c3cn(-c4ccccc4)nc3-c3cccc(O)c3)ccn2)CC1 | 21.4% | 75.8% | 101% | 81.9% | 63% | 40% | 69.1% | 73.2% | 57.4% | 77.1% | 88.8% | 55.1% | 129% | 81.7% | 70.3% | 103% | – | 33% | – | 50.4% |
| Cc1cc(C)cc(NC(=O)Cn2cc(COn3nnc4ccccc43)nn2)c1 | 106% | 104% | 96.3% | 96.2% | 103% | 101% | 100% | 100% | 105% | 102% | 97.3% | 92.5% | 100% | 100% | 97.4% | 118% | 105% | 100% | – | 96.9% |
| O=C(COc1ccc(NC(=O)Nc2ccc(Cl)c(Cl)c2)cc1)N=Nc1c(O)[nH]c2ccc([N+](=O)[O-])cc12 | 88.5% | 81.6% | 66.2% | 67% | 19.4% | 90.7% | – | 57.6% | 48.7% | 85.6% | 52.6% | 85.3% | 113% | 77.8% | 72% | 98.2% | 30.4% | 28% | – | 85.6% |
| O=C(c1ccccc1)c1ccc2nc(-c3cccc(Cl)c3)[nH]c2c1 | 108% | 110% | 99.2% | 103% | 96.5% | 99.5% | 95.4% | 104% | 106% | 105% | 99.5% | 95.4% | 95.9% | 100% | 106% | 114% | 113% | 103% | – | 98% |
| O=C(Cn1c2c(sc1=O)[C@H]1[C@@H](O)[C@@H](O)[C@H](O)[C@@H]1CS2)N1CCOCC1 | 107% | 106% | 82.3% | 103% | 99.2% | 102% | – | 107% | 100% | 100% | 102% | 91.1% | 88.2% | 102% | 94.7% | 99.3% | – | 118% | – | 101% |
| COc1ccc(C(=O)/C=C/c2ccc3ccccc3c2)cc1S(N)(=O)=O | -87.1% (active) | -26.5% (active) | -15.5% (active) | -49.6% (active) | -96.3% (active) | – | -89.1% (active) | – | 53.4% | -73.4% (active) | -43.7% (active) | -87.2% (active) | -82.3% (active) | -92.2% (active) | 2.11% (active) | 97.2% | 5.96% (active) | – | -11.9% (active) | -55.6% (active) |
| COc1ccc(C(=O)/C=C/c2cc3c(cc2Br)OCO3)cc1S(N)(=O)=O | -40.4% (active) | 0.446% (active) | 2.3% (active) | 6.32% (active) | -95.1% (active) | – | – | 27.6% | 89.2% | 4.57% (active) | -12.5% (active) | -44.5% (active) | 16.8% | -23% (active) | -20.2% (active) | 88.7% | 5.43% (active) | – | 2.21% (active) | 39.2% |
| CCOC(=O)C1=C(N)N(c2ccccc2)C2=C(C(=O)CC(C)(C)C2)C1c1ccccc1Cl (stereo unspecified) | 49.1% | 55% | 66.3% | 70.5% | 79.3% | 60.5% | 85.4% | 81.4% | 57.7% | 74.6% | 75% | 55.3% | 100% | 69.2% | 46.7% | 99.4% | 48.4% | 25.8% | – | 44% |
| COc1cc(OC)cc(C(=O)Nc2cccc(-c3cn(-c4ccc(S(N)(=O)=O)cc4)nn3)c2)c1 | 92.2% | 114% | 51.7% | 17.8% | 32.2% | – | 69.3% | 81.1% | 92.6% | 78.8% | 70% | 96.3% | 94.8% | 88.5% | 60.8% | 116% | 105% | – | 91.4% | – |
| COc1cc(OC)c2c3nc4cc(C)c(C)cc4nc3n(CCN(C)C)c2c1 | -27.9% (active) | 49.9% | 78.3% | 70.5% | 87.7% | 69.8% | – | – | 101% | 89.9% | -48.8% (active) | -68.6% (active) | 147% | 47.3% | 50.5% | 105% | – | 10.4% | – | 99.1% |
| CC1(C)CC[C@]2(C(=O)Nc3ccc(Br)cc3)CC[C@]3(C)C(=CCC4[C@@]5(C)C[C@@H](O)[C@H](O)[C@@](C)(CO)C5CC[C@]43C)C2C1 (stereo partly specified) | -13% (active) | -60.9% (active) | 57.8% | – | -18.9% (active) | -94.4% (active) | -86.7% (active) | 32.1% | -19.8% (active) | 15.5% | – | 21.1% | 22.5% | 17.7% | 20.6% | -45.2% (active) | -19.8% (active) | -10.5% (active) | -13.8% (active) | 8.99% (active) |

— PubChem BioAssay (NCI)
